Compound activity deposited in PubChem BioAssay by National Center for Advancing Translational Sciences (NCATS).
TrxR1 substrate = is turned over as a substrate by rat TrxR1; O89049; 390,000 tested, 0.01% active; Potency, µM (series often up to 114 µM), inactives show at the top dose activity change, negative = substrate turnover; purified TrxR1 substrate turnover, NADPH consumption readout; AID 588456; also: potency is read from the fitted curve at half-maximal effect; nearly all actives have a fitted effect of over 50% in size
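Rat TrxR1, dispensed at 90 nM, was prereduced with 400 uM NADPH (final) for 5 min at ~22 deg C, then incubated with compound 15 min before 400 uM selenite. A first-read NADPH fluorescence drop versus no-compound background flagged substrates.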
TrxR1 inh = inhibitors of rat thioredoxin reductase 1 | Potency, µM (titrated, usually from 114 µM), without a hit: at the highest dose activity change, negative = inhibition, most hits filed as inhibitors | 390,000 tested, 1% active | O89049 | recombinant rTrxR1, NADPH fluorescence consumption, selenite substrate; also: potency is read from the fitted curve at half-maximal effect; nearly all actives have a fitted effect of over 65% in size
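Rat TrxR1 (90 nM in the dispensed reagent) was pre-reduced with 400 uM NADPH for 5 min at room temperature, then incubated with compound for 15 min. After 400 uM selenite was added, NADPH fluorescence (Ex 340/Em 450 nm) was followed for 8 min.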
GALK inhibitor = blocks human galactokinase activity | P51570 | Purified GALK, Kinase-Glo residual ATP luminescence | Potency, µM (doses to about 57.5 µM), for the others: at the top dose activity change, negative = inhibition, most hits filed as inhibitors | 270,000 tested, 0.007% active | AID 1868; also: potency is read from the fitted curve at half-maximal effect
Target sequence (P51570 whole entry, looked up): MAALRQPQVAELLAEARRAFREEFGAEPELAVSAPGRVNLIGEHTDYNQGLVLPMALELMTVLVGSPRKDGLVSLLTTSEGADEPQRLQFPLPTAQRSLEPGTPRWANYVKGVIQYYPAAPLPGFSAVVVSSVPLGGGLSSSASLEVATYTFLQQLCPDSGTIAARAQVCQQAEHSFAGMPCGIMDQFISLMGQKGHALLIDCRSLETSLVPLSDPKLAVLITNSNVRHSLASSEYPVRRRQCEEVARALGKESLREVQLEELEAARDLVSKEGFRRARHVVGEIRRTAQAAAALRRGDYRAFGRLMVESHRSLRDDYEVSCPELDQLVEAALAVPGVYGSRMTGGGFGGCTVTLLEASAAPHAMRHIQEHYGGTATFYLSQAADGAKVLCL
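Kinase-Glo Plus luminescence measured ATP left after a 1 h room-temperature reaction. The reaction used 5 nM GALK, 100 uM galactose and 35 uM ATP at pH 8.0 (20 mM HEPES, 5 mM MgCl2, 60 mM NaCl, 1 mM DTT, 0.01% BSA).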
PI4K2A inh = inhibitors of human PI4K2A | activity change, negative = inhibition, % at 76.9 µM | purified PI4K2A, ADP-Glo luminescence, 1 h; hits give low values | AID 1346378 | 420,000 tested, 0.13% active | Q9BTU6; in the data active = activity change below about -50%; inconclusive = mostly about -30% to -49%;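 also: -100% = wells without enzyme as full effect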
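In this quantitative HTS, ADP production by PI4K2A was quantified luminescently after 1 h at ambient temperature; 100 microM adenosine served as plate-quality control.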
An asterisk follows results filed as active; i = inactive; ? = inconclusive; nt = not tested or not shown; ! = not confirmed by another sample; [ ] = another dose, or the depositor's remark. In the library only some 1.1% were active in any assay of this set; here they are far more common. Unless noted, calls follow the shape of the dose curve; as a rule, active = well fitted curve in the direction sought with a large enough effect; inconclusive = small, poorly fitted or top-dose-only effect, or another doubt; inactive = no such curve, though single readings can be large; an effect the other way counts as inactive or inconclusive. Unless noted, % is scaled to controls: 0 for no effect and ±100 for the full control effect.

SMILES	TrxR1 substrate	TrxR1 inh	GALK inhibitor	PI4K2A inh
O=C1NC(=S)N(c2ccc(F)cc2)C(=O)/C1=C/c1ccco1	nt	nt	-27.2%	nt
COc1cc(CC(C)N)c(OC)cc1Br (stereo not drawn)	nt	nt	nt	i
CN1C(=O)C(=Cc2ccccc2OCc2ccc(Cl)cc2)C(=O)N(C)C1=O	3.4%[57.1 µM]	-25.0%[57.1 µM]	-0.1%	-1.9
COc1cc(C=C2C(=O)NC(=O)NC2=O)ccc1OS(=O)(=O)c1ccccc1[N+](=O)[O-]	4.7%	6.31µM*	-3.5%	-19.6
CCOC(=O)N1CCCN(/[N+]([O-])=N/Oc2ccc([N+](=O)[O-])cc2[N+](=O)[O-])CC1	-11.4%	15.8µM*	nt	nt
COc1cc(C[C@@H](C)N)c(OC)cc1Br	nt	nt	nt	i
Cc1ccc(S(=O)(=O)Oc2ccccc2C=C2C(=O)N(C)C(=O)N(C)C2=O)cc1	-2.6%	50.1µM*	7.2%	-3.5
Cc1cc(N2CCCC2)ccc1C=C(C#N)C#N	5.2%[11.4 µM]	15.0%[11.4 µM]	-1.9%	10.2
CCN1C(=O)NC(=O)/C(=C\c2cn(CC(=O)N3CCCCC3C)c3ccccc23)C1=O (stereo not drawn)	-5.0%	20µM*	-4.2%	-14.1
O=c1[nH]c2cc(Cl)ccc2n1C1CCNCC1	nt	nt	nt	-1.1
CC(C)Oc1cccc(NC(=O)c2ccccc2C(F)(F)F)c1	nt	nt	nt	i
CC(O)CN1CCN(CC(=O)[O-])CCN(CC(=O)[O-])CCN(CC(=O)[O-])CC1.[Gd+3] (stereo not drawn)	nt	nt	nt	3.3
N[C@@H](Cc1ccc(Oc2cc(I)c(O)c(I)c2)c(I)c1)C(=O)O	nt	nt	nt	-15.3
O=P(O)(O)c1ccccc1OCCOCCOCCOCCOc1ccccc1P(=O)(O)O	-15.2%	?	-3.7%	-5.2
CN[C@@H](C)[C@H](O)c1ccccc1	-1.9%	25.1µM*!	nt	0.4
O=C1NC(=O)C(=Cc2c(Cl)cccc2Cl)C(=O)N1	-3.3%	12.6µM*	nt	-11.2
O=C1NC(=O)C(=Cc2cccc(OCCOc3ccccc3)c2)C(=O)N1	1.2%	15.8µM*	1.0%	-26.0
CN(C)c1ccc(/C=C2/C(=O)NC(=O)N(CCc3ccc(F)cc3)C2=O)cc1	-7.3%	?	-3.8%	-9.0
Cc1c(OCC(=O)N2CCC[C@@H]2C(=O)O)ccc2c3c(c(=O)oc12)CCC3	81.1%	-3.8%	nt	1.4
CCCc1cc(=O)oc2c3c(cc(OCC(=O)N4CCC[C@H]4C(=O)O)c12)OC(C)(C)CC3	583.3%	?	nt	-3.7
Cc1ccc(N2C(=O)NC(=O)/C(=C\c3ccoc3)C2=O)cc1	4.3%[57.1 µM]	-11.2%[57.1 µM]	-2.3%	-7.3
CN1C(=O)/C(=C\c2ccc(N3CCCCCC3)cc2)C(=O)NC1=S	-2.2%	20µM*	6.5%	-2.9
CN[C@H](C)[C@H](O)c1ccccc1	2.2%	13.4%	-1.9%	-1.6
N#C/C(=C/c1ccc(O)c(O)c1)C(N)=S	?	?	nt	-6.6
CCC(C)N1C(=O)/C(=C\c2cnc(N(C)C)nc2)C(=O)NC1=S (stereo not drawn)	8.8%[57.1 µM]	14.1µM*	-1.8%	-14.6
SMILES	TrxR1 substrate	TrxR1 inh	GALK inhibitor	PI4K2A inh
C[C@@H]1O[C@@H](O[C@@H]2C=C3CC[C@@H]4[C@H](CC[C@]5(C)[C@@H](c6ccc(=O)oc6)CC[C@]45O)[C@@]3(C)CC2)[C@H](O)[C@H](O)[C@H]1O	nt	nt	nt	4.1
Cc1cccc(N2C(=O)NC(=O)/C(=C/c3ccc([N+](=O)[O-])o3)C2=O)c1	-3.5%	12.6µM*	-1.0%	-12.8
ClCCCN1CCN(c2cccc(Cl)c2)CC1	nt	nt	nt	-3.7
Cc1cc(/C=C2\C(=O)NC(=O)N(c3ccc(Cl)cc3)C2=O)c(C)n1-c1sc2c(c1C#N)CCCC2	-4.5%	50.1µM*	-5.6%	-7.0
CC(C)N(C(=O)CCl)c1ccccc1	11.6%	20µM*	nt	3.3
Cc1ccc2cc(C=C(C#N)C#N)c(Cl)nc2c1	-3.1%	25.1µM*	-1.1%	21.7
Nc1ncnc2c1ncn2[C@@H]1O[C@H](COP(=O)(O)CP(=O)(O)O)[C@@H](O)[C@H]1O	7.1%	16.0%	nt	-54.2*
O=C(CCCCl)c1ccc(F)cc1	nt	nt	nt	-6.1
Cc1c(C=C2C(=O)NC(=O)NC2=O)c(=O)n(-c2ccccc2)n1C	5.4%[57.1 µM]	-1.8%[57.1 µM]	15.2%	-4.1
Cc1ccc(N2C(=O)NC(=O)/C(=C/c3ccc(OC(=O)c4cccs4)cc3)C2=O)cc1	-1.9%	31.6µM*	0.0%	-0.2
CCCCCC1CC(CC#CCN2CCOCC2)C(=O)O1 (stereo not drawn)	-3.2%	44.7µM*	-0.7%	-2.0
Cc1ccc(N2C(=O)/C(=C/c3ccc(CN(CCC#N)S(C)(=O)=O)o3)C(=O)NC2=S)cc1C	nt	nt	2.6%	nt
CCCCCCn1c(O)c(C=NCCN2CCOCC2)c(=O)[nH]c1=O	0.5%	14.8%	nt	0.4
N#Cc1cn(C2OC(CO)C(O)C2O)c2ncnc(N)c12 (stereo not drawn)	-2.5%	-6.0%	nt	-51.2*
CN(C)c1c([N+](=O)[O-])cc(N2C(=O)C=CC2=O)cc1[N+](=O)[O-]	0.4%	2.82µM*	nt	-6.6
O=c1[nH]c(=S)n(Cc2ccco2)c(O)c1C=NCc1cccs1	-10.0%	?	3.1%	-56.6*
CCC(C)(C)NC(=O)C(NS(=O)(=O)c1cccs1)c1ccccc1 (stereo not drawn)	-4.0%	8.7%	2.9%	-3.0
N#CC(C#N)=Cc1ccc(C=C(C#N)C#N)cc1	-5.4%	7.94µM*	nt	5.1
COc1cc(O)c(C(=O)O)c(-c2cc(O)c(O)cc2C)c1	0.4%[57.1 µM]	0.794µM*	-6.2%	-8.2
COc1cc(CC#N)cc(OC)c1OC	nt	nt	nt	-0.3
O=C1NC(=O)C(=Cc2cc(Cl)ccc2OCc2ccc(C(=O)O)cc2)C(=O)N1	3.4%	10µM*	-1.2%	-21.6
C[C@]12CC[C@H]3[C@@H](CC[C@@]45O[C@H]4C(O)=C(C#N)C[C@]35C)[C@H]1CC[C@H]2O	nt	nt	nt	1.7
O=c1[nH]c2ccccc2n1C1CCNCC1	nt	nt	nt	-1.3
CC[C@H]1C[C@@H]2C[C@H]3c4[nH]c5ccc(OC)cc5c4CCN(C2)[C@@H]13	nt	nt	nt	i
CCCCN1C(=O)/C(=C/c2ccc(N3CCCCCC3)cc2)C(=O)NC1=S	nt	nt	-1.9%	nt
O=C(O)CCC(=O)NCCC1=c2ccccc2=N/C1=C\c1c(O)n(Cc2ccc(F)cc2)c(=S)[nH]c1=O	6.2%	35.5µM*	-14.6%	-7.5
CCOc1cc(/C=C2\C(=O)NC(=O)N(CCc3ccc(F)cc3)C2=O)ccc1O	-5.0%	11.2µM*	-1.3%	?
CCOC(=O)c1c(-n2c(C)cc(/C=C3\C(=O)NC(=O)N(C)C3=O)c2C)sc2c1CCCC2	-9.5%	-33.7%	1.0%	-4.7
CCCOc1ccc(C(=O)Nc2ccc(-c3cc4ccccc4oc3=O)c(C)c2)cc1	149.7%	65.3%	nt	1.7
COc1ccc(N2C(=O)NC(=O)/C(=C/c3cccc(OC(=O)c4cccs4)c3)C2=O)cc1Cl	-7.8%	10µM*	-3.1%	-3.8
